# From PubChem BioAssay (NCI)
# Values joined by “and” are separate entries in the source; they are usually repeats but may differ in a detail not shown here. Equal values may be shown once. The panel holds about 79,000 compounds, 15% with a hit somewhere; the sample as a whole holds those more often. Some compounds were tested as several samples or in several runs, with calls that do not always agree. Active and inactive are the calls of the source. No stated cut-off is given here; in the data, active means growth inhibition above about 70%; inactive means the rest.
# Experiments:
# [1] = NCI Yeast Anticancer Drug Screen. Data for the rad50 strain (AID 155);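 further: 0% = growth of vehicle-only cultures of the same strain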; settings: S. cerevisiae rad50 strain growth inhibition, stronger effect = higher value
# Method in brief: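 Growth of the mutant yeast was measured after compound exposure and referenced to vehicle-treated cultures.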
# [2] = NCI Yeast Anticancer Drug Screen. Data for the mec2-1 strain (AID 157); settings: S. cerevisiae mec2-1 strain, stronger effect = higher value
# Method in brief: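 Using mec2-1 yeast: add compound, measure growth, express inhibition versus vehicle-treated cultures.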
# [3] = NCI Yeast Anticancer Drug Screen. Data for the sgs1 mgt1 strain (AID 161);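 further: 0% = growth of cultures given vehicle only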; settings: S. cerevisiae sgs1 mgt1 strain, stronger effect = higher value
# Method in brief: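 Yeast cells carrying a defined DNA-repair defect were exposed to test compounds. Growth inhibition was measured relative to vehicle-treated controls.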
# [4] = NCI Yeast Anticancer Drug Screen. Data for the cln2 rad14 strain (AID 165);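 further: 0% = growth equal to vehicle treated cultures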; settings: S. cerevisiae cln2 rad14 strain, stronger effect = higher value
# Method in brief: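 Yeast strain cln2 rad14, bearing defects in cell cycle control and DNA repair, serves as the test system; values reflect growth inhibition compared with vehicle.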
# [5] = NCI Yeast Anticancer Drug Screen. Data for the bub3 strain (AID 167); settings: S. cerevisiae bub3 mutant strain, stronger effect = higher value
# Method in brief: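 Whole-cell yeast assay. The mutant strain was incubated with compounds, and growth inhibition was determined by comparison with vehicle-treated cells.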
# [6] = NCI Yeast Anticancer Drug Screen. Data for the mlh1 rad18 strain (AID 175); settings: S. cerevisiae mlh1 rad18 strain growth inhibition, stronger effect = higher value
# Method in brief: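 Steps: expose repair-defective yeast to compound; measure growth; express inhibition against vehicle-treated controls.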
# [7] = at 5.0 µM (retest, dose inferred, filed as 0.5)
# [8] = at 50.0 µM (retest, dose inferred, filed as 5.0)
Compound,"growth inhibition [1, 7]","growth inhibition [1, 8]",growth inhibition ([1]; at 50.0 µM),"growth inhibition [2, 7]","growth inhibition [2, 8]",growth inhibition ([2]; at 50.0 µM),"growth inhibition [3, 7]","growth inhibition [3, 8]",growth inhibition ([3]; at 50.0 µM),"growth inhibition [4, 7]","growth inhibition [4, 8]",growth inhibition ([4]; at 50.0 µM),"growth inhibition [5, 7]","growth inhibition [5, 8]",growth inhibition ([5]; at 50.0 µM),"growth inhibition [6, 7]","growth inhibition [6, 8]",growth inhibition ([6]; at 50.0 µM)
O=C(CCl)Nc1cccc(Cl)c1,3% (inactive),80% (active),92.4% (active),2% (inactive),50% (inactive),89.5% (active),1% (inactive),68% (inactive),87.5% (active),2% (inactive),33% (inactive),67.8% (inactive),10% (inactive),78% (active),94.4% (active),2% (inactive),78% (active),95% (active)
C[C@H]1C/C=C/[C@H]2[C@@H]3O[C@]3(C)[C@@H](C)[C@H]3[C@H](Cc4ccccc4)NC(=O)[C@]32OC(=O)O/C=C/[C@@](C)(O)C1=O,21% (inactive),30% (inactive),72.7% (active),19% (inactive),53% (inactive),91.3% (active),19% (inactive),14% (inactive),32.7% (inactive),25% (inactive),36% (inactive),67.3% (inactive),28% (inactive),48% (inactive),83.2% (active),17% (inactive),46% (inactive),81.8% (active)
CC(Br)c1ccccc1 (centres undefined),1% (inactive),17% (inactive),50.2% (inactive),1% (inactive),10% (inactive),26.6% (inactive),2% (inactive),14% (inactive),40.6% (inactive),3% (inactive),7% (inactive),-2.05% (inactive),6% (inactive),42% (inactive),65.8% (inactive),5% (inactive),21% (inactive),79.6% (active)
COc1cc(OC)c(OC)cc1/C=C/[N+](=O)[O-],35% (inactive),64% (inactive),85.9% (active),24% (inactive),85% (active),90.9% (active),46% (inactive),85% (active),90.8% (active),9% (inactive),39% (inactive),77.8% (active),12% (inactive),67% (inactive),94.8% (active),71% (active),91% (active),92% (active)
CN1CC(Br)(Br)C(=O)N(C)C1=O,18% (inactive),99% (active),89.8% (active),2% (inactive),100% (active),93.3% (active),-9% (inactive),99% (active),92.8% (active),-4% (inactive),99% (active),93.4% (active),-18% (inactive),100% (active),92.9% (active),2% (inactive),100% (active),88% (active)
Oc1c(Cl)c(Cl)c(Cl)c(Cl)c1Cl,14% (inactive) and 30% (inactive),99% (active) and 100% (active),80.8% (active) and 99% (active),16% (inactive) and 23% (inactive),100% (active) and 99% (active),99.8% (active) and 99% (active),13% (inactive) and 39% (inactive),98% (active) and 99% (active),97.5% (active) and 99.2% (active),15% (inactive) and 30% (inactive),99% (active),99% (active),5% (inactive) and 13% (inactive),99% (active),99.4% (active) and 99% (active),21% (inactive) and 40% (inactive),99% (active),90% (active) and 99% (active)
O=C(CCl)c1ccc(O)cc1,16% (inactive),96% (active),91.5% (active),21% (inactive),98% (active),98.2% (active),31% (inactive),97% (active),97.3% (active),7% (inactive),97% (active),89.2% (active),20% (inactive),98% (active),96% (active),22% (inactive),98% (active),97.8% (active)
CC(Br)CN1CCOCC1 (centres undefined),91% (active),97% (active),94.2% (active),25% (inactive),98% (active),96.8% (active),58% (inactive),94% (active),67.7% (inactive),14% (inactive),66% (inactive),12.8% (inactive),-10% (inactive),36% (inactive),2.6% (inactive),66% (inactive),97% (active),96.2% (active)
COC1/C=C\C=C(/C)C(=O)NC2=CC(=O)C(NCCCl)=C(CC(C)CC(OC)C(O)C(C)/C=C(/C)C1OC(N)=O)C2=O (centres undefined),24% (inactive),97% (active),91% (active),49% (inactive),98% (active),92.3% (active),89% (active),99% (active),92.6% (active),88% (active),94% (active),90.4% (active),87% (active),98% (active),90.5% (active),53% (inactive),98% (active),89% (active)
CN(C)C(=O)Oc1c(Cl)cc(Cl)c(Cl)c1Cl,4% (inactive),16% (inactive),13.9% (inactive),1% (inactive),9% (inactive),-10.9% (inactive),6% (inactive),12% (inactive),22% (inactive),5% (inactive),7% (inactive),36.1% (inactive),2% (inactive),8% (inactive),-36% (inactive),19% (inactive),28% (inactive),37.5% (inactive)
[O]=[Sb]([OH])([OH])[c]1ccccc1,95% (active),98% (active),99.5% (active) and -13.8% (inactive),91% (active),99% (active),99.5% (active) and -26.9% (inactive),94% (active),99% (active),99.2% (active) and 28.1% (inactive),94% (active),98% (active),99.4% (active) and 23% (inactive),93% (active),98% (active),99.3% (active) and 17.1% (inactive),94% (active),98% (active),99.2% (active) and 6.5% (inactive)
Cc1cc[n+](C2=C(Nc3ccc(Cl)cc3Cl)C(=O)c3ccccc3C2=O)cc1,41% (inactive),90% (active),92.3% (active),-1% (inactive),58% (inactive),61.5% (inactive),1% (inactive),59% (inactive),66.4% (inactive),4% (inactive),39% (inactive),40.2% (inactive),5% (inactive),78% (active),61.1% (inactive),4% (inactive),58% (inactive),81% (active)
O=C(O)C(O)(c1ccccc1)C1(O)CCCCC1 (centres undefined),-147% (inactive),-173% (inactive),1.7% (inactive),-47% (inactive),-54% (inactive),7.95% (inactive),-53% (inactive),-64% (inactive),17.2% (inactive),-54% (inactive),-61% (inactive),3.15% (inactive),-64% (inactive),-83% (inactive),-3.65% (inactive),-114% (inactive),-127% (inactive),50.3% (inactive)
C1CC[N-]CC1.CC(=N\O)/C(C)=N/O.CC(=N\O)/C(C)=N/O.OC1[CH-]CCCC1.[Co+2],22% (inactive),20% (inactive),23.9% (inactive),5% (inactive),16% (inactive),-1.95% (inactive),28% (inactive),25% (inactive),13.9% (inactive),17% (inactive),28% (inactive),76% (active),13% (inactive),13% (inactive),-5.4% (inactive),17% (inactive),35% (inactive),30.9% (inactive)
Oc1c(-c2ccccc2)cc(-[n+]2c(-c3ccccc3)cc(-c3ccccc3)cc2-c2ccccc2)cc1-c1ccccc1,97% (active),99% (active),91.7% (active),98% (active),99% (active),92.7% (active),98% (active),99% (active),89.6% (active),98% (active),98% (active),89.8% (active),99% (active),99% (active),89.8% (active),98% (active),99% (active),91.5% (active)
NCC(O)c1cccc(O)c1 (centres undefined),-18% (inactive),77% (active),70.3% (active),-12% (inactive),50% (inactive),40.2% (inactive),-8% (inactive),51% (inactive),66.3% (inactive),24% (inactive),65% (inactive),60% (inactive),12% (inactive),77% (active),75.2% (active),11% (inactive),92% (active),65.3% (inactive)
Cc1cc(NCc2ccccc2)c2ccccc2[n+]1CCCCCCCCCC[n+]1c(C)cc(NCc2ccccc2)c2ccccc21,99% (active),99% (active),90.8% (active),100% (active),99% (active),92.2% (active),99% (active),99% (active),92% (active),98% (active),99% (active),91.1% (active),99% (active),99% (active),89.1% (active),97% (active),98% (active),86.2% (active)
CC[C@@]1(O)C[C@H](OC2CC(N(C)C)C(OC3CC(O)C(OC4CCC(=O)C(C)O4)C(C)O3)C(C)O2)c2c(cc3c(c2O)C(=O)c2c(O)ccc(O)c2C3=O)[C@H]1C(=O)OC (some centres undefined),95% (active) and 89% (active),98% (active),88.1% (active) and 91.8% (active),95% (active) and 78% (active),99% (active),91.2% (active) and 93.5% (active),95% (active) and 87% (active),99% (active) and 98% (active),89.8% (active) and 92.3% (active),91% (active) and 71% (active),97% (active),88.7% (active) and 91.2% (active),92% (active) and 67% (inactive),98% (active),89.3% (active) and 92.3% (active),96% (active) and 80% (active),98% (active),88.2% (active) and 91.7% (active)
